# Reference: PubChem BioAssay AID743193 (National Center for Advancing Translational Sciences (NCATS), 2013)
# Inconclusive results are not listed. A number with no mark means an inactive call. Calls follow the shape of the dose curve; as a rule, active = well fitted curve in the direction sought with a large enough effect; inconclusive = small, poorly fitted or top-dose-only effect, or another doubt; inactive = no such curve, though single readings can be large or run the other way.
# Target: Glyceraldehyde-3-phosphate dehydrogenase (Oryctolagus cuniculus) (UniProt P46406)
# Sequence (P46406 whole entry, looked up): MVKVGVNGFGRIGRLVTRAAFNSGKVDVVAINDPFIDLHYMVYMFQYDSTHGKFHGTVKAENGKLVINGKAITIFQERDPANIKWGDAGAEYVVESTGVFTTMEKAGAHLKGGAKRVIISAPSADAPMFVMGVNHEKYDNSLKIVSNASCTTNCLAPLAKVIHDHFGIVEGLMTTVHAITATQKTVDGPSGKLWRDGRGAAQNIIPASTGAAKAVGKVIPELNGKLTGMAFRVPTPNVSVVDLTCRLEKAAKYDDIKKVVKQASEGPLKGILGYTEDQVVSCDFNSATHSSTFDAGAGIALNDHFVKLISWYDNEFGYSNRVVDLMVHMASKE
# Assay: Extended Characterization of HPGD Inhibitors: Counterscreen Against rGAPDH
# Details: rabbit GAPDH/diaphorase coupled resazurin fluorescence; series mostly up to 57.1 µM; activity change, negative = inhibition: at the top concentration
# Description: The central role of HPGD is to inactivate prostaglandins such as prostaglandin E2 (PGE2) or prostaglandin D2 (PGD2). These prostaglandins are involved in a number of processes, including inflammation, differentiation, and cellular signaling, which makes HPGD an important target for pharmacological intervention. The counterscreen for non-specific dehydrogenase activity was conducted using a rabbit glyceraldehyde-3-phosphate dehydrogenase (rGAPDH; Sigma Aldrich, St. Louis, MO) coupled assay system. In this assay, the rGAPDH-catalyzed conversion of NAD+ to NADH is coupled downstream to an additional enzyme, diaphorase (Sigma Aldrich, St. Louis, MO), which reduces the non-fluorescent molecule, resazurin, to a red fluorescent product, resorufin, in an NADH-dependent fashion. Thus, rGAPDH activity leads to an increase in fluorescence at 598 nm, and inhibitors of the reaction lead to a decrease in resorufin production and a subsequent decrease in fluorescence. The change in fluorescence between 0 and 30 minutes was measured, and data were normalized to control columns representing maximum signal (all components) and background (no rGAPDH). The buffer consisted of 100mM triethanolamine, pH 7.6, 5mM MgCl2 and 0.01% Tween-20, and the assay was run in black, solid-bottom, non-tissue culture-treated Greiner plates. NIH Chemical Genomics Center [NCGC] NIH Molecular Libraries Probe Centers Network [MLPCN] MLPCN Grant: MH084681 Assay Submitter (PI): Structural Genomics Consortium
# 3 uL of substrate buffer (final conc: 2 mM G3P, 1 mM NAD+, 0.1 mM resazurin, 0.1 mg/mL diaphorase) are added to the 1536-well plate before 23 nL of compound library is pinned into the well. Then, 1 uL of rGAPDH or 0x control (final conc: 2 nM and buffer only, resp.) are added and plate is immediate read for fluorescence on the ViewLux; ex 525, em 598, 1 second exposure, Bodipy Mirror), incubated for 30 at RT before a final read on the ViewLux with the same settings.
row,Compound,"activity change, negative = inhibition [%]"
1,COc1ccc(-n2cnc3cc(C(=O)N4CCCCC4)ccc32)cc1,8.15
2,Cc1cc(-c2nnc3n2CCCCC3)c(C)n1-c1ccc(Cl)c(Cl)c1,7.74
3,O=C(c1ccc2c(c1)ncn2-c1cccc(Cl)c1)N1CCCCC1,6.42
4,Cc1cccc(-n2cnc3cc(C(=O)N4CCCC(C)(C)C4)ccc32)c1,4.68
5,Cc1ccc(-n2c(C)cc(-c3nnc4n3CCCCC4)c2C)cc1,9.72
6,Cc1cc(-c2nnc3n2CCCCC3)c(C)n1-c1cccc(Cl)c1,4.12
7,Cc1cccc(-n2cnc3cc(C(=O)N4CCCC(C(F)(F)F)C4)ccc32)c1 (centres undefined),7.89
8,Cc1cc(-c2nnc3n2CCCCC3)c(C)n1-c1cccc(C(F)(F)F)c1,9.17
9,O=C(c1ccc2c(c1)ncn2-c1cccc(C(F)(F)F)c1)N1CCCCC1,2.8
